Data reported in PubChem BioAssay (NCI).
Compounds without any hit were thinned out: in the full panel of roughly 83,000, 20% have a hit.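 Percent growth is the endpoint: 0 to 100 indicates growth inhibition (40 means 60% inhibition), 0 means no net growth, and negative values indicate cell death.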 Values without a mark were called inactive. The source made the active and inactive calls. Rule for the calls: active = growth percent below 10; inactive = the rest.

Key:
Assay in all cases: NCI-60 one-dose screen, 48 h (100 = growth as untreated, 0 = no growth, -100 = all killed)
Conditions in all cases: 10 µM
HCT-15 colon = system: HCT-15 colon
HT29 colon = system: HT29 colon
SNB-75 CNS = system: SNB-75 CNS
SNB-19 CNS = system: SNB-19 CNS
U251 CNS = system: U251 CNS
PC-3 prostate = system: PC-3 prostate
SK-MEL-5 melanoma = system: SK-MEL-5 melanoma
UACC-62 melanoma = system: UACC-62 melanoma
LOX IMVI melanoma = system: LOX IMVI melanoma
SK-MEL-28 melanoma = system: SK-MEL-28 melanoma
SK-MEL-2 melanoma = system: SK-MEL-2 melanoma
EKVX NSCLC = system: EKVX NSCLC
SN12C renal = system: SN12C renal
UO-31 renal = system: UO-31 renal
TK-10 renal = system: TK-10 renal
ACHN renal = system: ACHN renal
CAKI-1 renal = system: CAKI-1 renal
A498 renal = system: A498 renal
MOLT-4 leukemia = system: MOLT-4 leukemia
CCRF-CEM leukemia = system: CCRF-CEM leukemia

Row | SMILES | growth (HCT-15 colon) | growth (HT29 colon) | growth (SNB-75 CNS) | growth (SNB-19 CNS) | growth (U251 CNS) | growth (PC-3 prostate) | growth (SK-MEL-5 melanoma) | growth (UACC-62 melanoma) | growth (LOX IMVI melanoma) | growth (SK-MEL-28 melanoma) | growth (SK-MEL-2 melanoma) | growth (EKVX NSCLC) | growth (SN12C renal) | growth (UO-31 renal) | growth (TK-10 renal) | growth (ACHN renal) | growth (CAKI-1 renal) | growth (A498 renal) | growth (MOLT-4 leukemia) | growth (CCRF-CEM leukemia)
1 | CC[C@@H](C(=O)[C@@H](C)[C@@H](O)[C@H](C)[C@@H]1O[C@@H]([C@@H](CC)C(=O)O)CC[C@@H]1C)C1O[C@]2(C=CC(=O)[C@]3(CC[C@@](C)([C@H]4CC[C@](O)(CC)[C@H](C)O4)O3)O2)[C@H](C)C[C@@H]1C (stereo partly drawn) | 23.8% | 30.5% | 19.2% | 11.6% | 24% | 27.4% | -91.7% (active) | -32.5% (active) | 35.4% | -81.2% (active) | 40.7% | 38% | 27.6% | 24.3% | 57.7% | 31.6% | 27% | -11.4% (active) | 40.6% | –
2 | COc1ccc(Cl)cc1Nc1nc(C(F)(F)F)ccc1C(=O)N/N=C/c1cc(OC)c(OC)c(OC)c1 | 23.7% | 32% | 32.6% | 38.9% | 16.3% | 6.2% (active) | 18.8% | -48% (active) | -61.5% (active) | 30.2% | 9.11% (active) | 32.6% | 25.1% | 15.4% | 20.2% | 16% | 27.6% | 26.8% | 9.62% (active) | 9.22% (active)
3 | CCc1ccc(-c2ccc(-n3nc(C)c4c(N)nc(Cc5ccccc5)nc43)cc2)cc1 | 60.6% | 78.8% | 65% | 66.3% | 68% | 54.7% | 95.5% | 73.1% | 51.1% | 92.4% | 36% | 83.8% | 71.1% | 59.2% | 75% | 35.5% | – | 73.4% | 55.7% | –
4 | CC(CN(C)C)Oc1ccccc1NC1=C(Cl)C(=O)C(Nc2ccccc2OC(C)CN(C)C)=C(Cl)C1=O (stereo not drawn) | -79% (active) | -70.1% (active) | 35% | 3.85% (active) | -84.2% (active) | 3.47% (active) | -95.8% (active) | -84.5% (active) | -80.6% (active) | -64.9% (active) | -61.2% (active) | -71.7% (active) | -96% (active) | -99.9% (active) | -97.8% (active) | -98.4% (active) | – | 26.4% | -30.8% (active) | -1.98% (active)
5 | CCOC(=O)c1cc(C(=O)c2ccc(OC)c(OC)c2)n2ccncc12 | 89.9% | 84.6% | 104% | 98% | 105% | 80.6% | 89.4% | 94% | 77.7% | 115% | 96% | 106% | 102% | 71.3% | 123% | 88.1% | – | 94.6% | 94.2% | 101%
6 | CN(C)c1ccc(/C=N/NC(=O)c2cccc3ccccc23)c(Cl)c1 | 27.9% | 12.9% | 20.3% | 52.6% | 23.9% | 20.3% | 24.3% | 46.4% | 37.9% | 42% | 28% | 45.2% | 42.9% | 57.5% | 63.8% | 51.2% | – | -3.25% (active) | 15.5% | 10.1%
7 | COc1cc(-c2nn(-c3cccc(NC(=O)CCN4CCN(Cc5ccccc5)CC4)c3)cc2-c2ccncc2)ccc1Cl | 11.8% | -20.2% (active) | -10.3% (active) | 39.9% | 6.53% (active) | 7.06% (active) | -95.3% (active) | 10.7% | -88.6% (active) | -85.4% (active) | -31.2% (active) | 48.2% | 41.7% | 15.6% | 26.1% | 24.1% | – | -8.39% (active) | 5.06% (active) | 4.24% (active)
8 | CCOC(=O)c1cc(C(=O)c2cc(OC)c(OC)c(OC)c2)n2c1ccc1c3cccnc3ccc12 | 41.4% | 19.5% | 64.7% | 71.9% | 51% | 63.9% | 34.1% | 57.5% | 46.9% | 80.2% | 40.6% | 93.3% | 78.7% | 69% | 85.3% | 76.2% | – | 60.6% | 31.4% | 62.7%
9 | CC(=O)Oc1cc(OC(C)=O)c2ccccc2c1OC(C)=O | 81.3% | 92.9% | 85.7% | 93.8% | 94% | 62.6% | 60.9% | 89.9% | 48.3% | 99.5% | 90.5% | 97.5% | 87.4% | 62.6% | 150% | 84.9% | – | 95.2% | 69.5% | 76.7%
10 | CCN(CC)CCOc1ccc2c(c1O)C(=O)c1ccccc1C2=O | 74.4% | 68.1% | 79.1% | 82.6% | 77.3% | 85.3% | 81.2% | 90.5% | 76.6% | 102% | 88.1% | 100% | 76.2% | 67.3% | 78% | 56.9% | – | 88.3% | 72.3% | 77.2%
11 | O=C(NCCNC(=O)c1ccc(F)cc1)Nc1ccc(-n2cc(-c3ccncc3)c(-c3ccc(Cl)c(O)c3)n2)cc1 | 19.5% | -45.3% (active) | 18.7% | 22.7% | -19.9% (active) | -5.9% (active) | -84.9% (active) | 7.05% (active) | -3.97% (active) | 18.4% | -11.4% (active) | 11.8% | 31.5% | 16.9% | 12.3% | 9.32% (active) | – | -24.2% (active) | 8.22% (active) | 7.35% (active)
12 | CN(C)CCCOc1ccc(OCCCN(C)C)c2c1C(=O)c1ccccc1C2=O | 91.5% | -20.6% (active) | -20.6% (active) | 7.81% (active) | 5.27% (active) | 11% | 10.5% | -46.4% (active) | -13.2% (active) | -4.67% (active) | -53.4% (active) | 13.6% | 6.55% (active) | 62.7% | -6.02% (active) | 10.8% | – | -31.9% (active) | 5.64% (active) | 2.78% (active)
13 | COc1cc(C)ccc1Oc1nc(Nc2ccc(N3CCOCC3)cc2)ncc1NC(=O)Nc1cc(C(F)(F)F)cc(C(F)(F)F)c1 | 66.6% | 63.8% | 65.9% | 61.4% | 53.1% | 38.1% | 82.6% | 82.6% | 47.1% | 94% | 88.6% | 80.7% | 58.1% | 67.5% | 51.1% | 24.4% | – | 67.8% | 19.2% | 41.9%
14 | Cc1ccc(S(=O)(=O)N(C)CCCCCC(=O)O)cc1 | 97.8% | 92.5% | 94% | 108% | 104% | 98.2% | 105% | 106% | 95.4% | 105% | 99.9% | 95.9% | 106% | 88.3% | 89.4% | 102% | – | 110% | 95.1% | 110%
15 | CCOC(=O)c1cc(C(=O)c2cc(OC)c(OC)c(OC)c2)n2ccc(-c3cc[n+](CC(=O)c4cc(OC)c(OC)c(OC)c4)cc3)cc12 | 83.3% | -10.1% (active) | 75.8% | 32.2% | -73.6% (active) | 54.1% | 81.4% | 87.4% | -43.9% (active) | 98.3% | 101% | 107% | 84.6% | 66.1% | 13.5% | 90.7% | – | 80.4% | -9.13% (active) | -15% (active)
16 | CC(C)(C)c1ccc(S(=O)(=O)Oc2ccc(NC(=O)C3CCCCC3)cc2)cc1 | 36.8% | 44.9% | 80.1% | 49.2% | 43.9% | 22.3% | 26.3% | 31.1% | 48.7% | 66.8% | 31.6% | 23.8% | 60.2% | 38% | 57.8% | 25.7% | – | 90% | 33.5% | –
